Source: PubChem (National Center for Advancing Translational Sciences (NCATS))
Only some compounds are listed: those with a hit (about 11% of all), similar ones and a draw of the others.
FLuc inh: Photinus pyralis luciferase inhibition; P08659; purified P. pyralis luciferase, luminescence, biochemical; Potency, µM (top dose mostly 115 µM), most hits filed as inhibitors; 2.5% of 76,000 active; AID 1347043; also: nearly all actives have a fitted effect of over 65% in size
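Inhibitors were tested against purified firefly luciferase in a biochemical, low-substrate format (both substrates at 10uM) and luminescence measured with a CCD imager.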
3T3 cytotox: kills NIH 3T3 cells; 4.3% of 94,000 active; NIH 3T3 viability, CellTiter-Glo ATP luminescence, 48-72 h; Potency, µM (doses to about 96.7 µM), for the others: at the top dose activity change, negative = cytotoxicity, actives largely listed as inhibitors; also: nearly all actives have a fitted effect of over 55% in size
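ATP-dependent luminescence (CellTiter-Glo) served as the viability signal for NIH 3T3 cells treated with compound for 48 or 72 hr at 37 °C.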
HEK293 tox: cytotoxic compounds in HEK 293 cells | HEK 293 viability, ATP luminescence (CellTiter-Glo), 48-72 h | 6.6% of 94,000 active | AID 1345083 | Potency, µM (top dose mostly 115 µM), for the others: top-dose activity change, negative = cytotoxicity, hits mostly inhibitors; also: nearly all actives have a fitted effect of over 60% in size
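ATP-coupled CellTiter-Glo luminescence served as viability read-out, recorded 10 min after reagent addition at room temperature. HEK 293 cells, 250 cells/well, had been incubated with pintool-transferred compound for 48 or 72 hr at 37 degree Celsius.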
NPR1 antag: blocks ANP-stimulated signaling of human Npr1 receptor | HEK293 hNpr1 GloSensor cGMP, ANP-stimulated luminescence | Potency, µM (series often up to 46.3 µM), inactives show at the highest dose activity change, negative = inhibition, actives largely listed as inhibitors | AID 1347048 | 1.6% of 76,000 active | P16066; calls by dose curve; also: nearly all actives have a fitted effect of over 60% in size
Target sequence (P16066 whole entry, looked up): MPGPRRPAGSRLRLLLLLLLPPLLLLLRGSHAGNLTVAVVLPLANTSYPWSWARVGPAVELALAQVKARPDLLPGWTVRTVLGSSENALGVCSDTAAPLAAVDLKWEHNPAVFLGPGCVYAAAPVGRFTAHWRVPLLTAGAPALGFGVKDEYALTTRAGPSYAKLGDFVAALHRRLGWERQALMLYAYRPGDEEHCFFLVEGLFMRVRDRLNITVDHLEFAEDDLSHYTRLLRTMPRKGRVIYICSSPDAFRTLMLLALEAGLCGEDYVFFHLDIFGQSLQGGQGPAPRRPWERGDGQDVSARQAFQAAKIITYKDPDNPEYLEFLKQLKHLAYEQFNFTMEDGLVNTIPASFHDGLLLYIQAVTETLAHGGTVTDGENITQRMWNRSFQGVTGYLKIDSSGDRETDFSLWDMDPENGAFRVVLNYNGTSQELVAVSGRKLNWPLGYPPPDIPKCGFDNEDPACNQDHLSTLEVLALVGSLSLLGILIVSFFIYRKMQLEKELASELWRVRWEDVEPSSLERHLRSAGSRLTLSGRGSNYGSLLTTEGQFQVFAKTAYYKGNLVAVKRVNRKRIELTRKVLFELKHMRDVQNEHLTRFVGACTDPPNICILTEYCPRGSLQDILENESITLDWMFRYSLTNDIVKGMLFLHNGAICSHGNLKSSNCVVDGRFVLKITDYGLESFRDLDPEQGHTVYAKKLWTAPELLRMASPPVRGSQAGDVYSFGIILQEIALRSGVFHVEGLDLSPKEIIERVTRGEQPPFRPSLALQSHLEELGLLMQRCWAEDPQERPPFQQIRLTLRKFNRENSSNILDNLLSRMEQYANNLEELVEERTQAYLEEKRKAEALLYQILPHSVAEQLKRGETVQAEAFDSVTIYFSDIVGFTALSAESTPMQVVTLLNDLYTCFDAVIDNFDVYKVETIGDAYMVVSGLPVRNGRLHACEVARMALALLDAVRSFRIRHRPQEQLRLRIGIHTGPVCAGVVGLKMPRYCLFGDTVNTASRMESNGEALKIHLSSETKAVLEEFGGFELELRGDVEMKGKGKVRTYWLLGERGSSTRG
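Compound pre-incubated 30 min at room temperature on GloSensor-loaded HEK293 cells stably carrying hNpr1 and the pGS-40F cGMP biosensor. Stimulation uses hNppA at 0.1 nM final; luminescence is taken at baseline and 20 min post-agonist.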
* = called active by the depositor; i = inactive; ? = inconclusive; · = no result shown; [ ] = another dose, or the depositor's remark. Unless noted, calls follow the shape of the dose curve; as a rule, active = well fitted curve in the direction sought with a large enough effect; inconclusive = small, poorly fitted or top-dose-only effect, or another doubt; inactive = no such curve, though single readings can be large; an effect the other way counts as inactive or inconclusive. % is scaled to controls: 0 for no effect and ±100 for the full control effect; potency is read from the fitted curve at half-maximal effect.

SMILES	FLuc inh	3T3 cytotox	HEK293 tox	NPR1 antag
COc1cccc(-c2ccc(CN3CCCC3C(=O)N3CCOCC3)cc2)c1 (configuration not stated)	·	-26%	?	·
CC(C)CN1C(=O)COC[C@@H]1[C@H](O)c1ccc(NC(=O)c2cccnc2)cc1	i	-7%[138 µM]	i	-3%[70.6 µM]
Cn1cc(-c2ccc3c(n2)CN(Cc2ccccc2)C(=O)CO3)cn1	i	40µM*	?	-4%[70.6 µM]
O=C(NC1CCN(c2cc(-c3ccc(Cl)cc3)[nH]n2)C1)c1ccc(F)cc1F (configuration not stated)	i	?	50µM*	?
CN(Cc1ccccc1)Cc1nnc(C(=O)N2CCC[C@@H]2c2ccc(Br)cc2)n1Cc1ccccc1	i	18µM*	32µM*	-20%
COc1ccc(OC)c(S(=O)(=O)N2CCC([C@H]3[C@@H](OC)C(=O)N3C(C)C)CC2)c1	i	-15%	-2%	3%
Cc1ccc(-c2cccc(C=O)c2)cc1Cl	·	?	0%[230 µM]	·
Cc1nn(-c2ccccc2)c2c1C(C1CC1)N(C1CCCN([S+](=O)([O-])c3c(C)noc3C)C1)C2=O (configuration not stated)	·	-22%	-20%	·
O=C1CCN(CC(O)Cc2ccccc2)c2ccc(F)cc2CN1Cc1ccccc1 (configuration not stated)	·	?	32µM*	·
CN(C)CC1(O)CCCN(Cc2ccc(Oc3ccc(Cl)cc3)cc2)C1 (configuration not stated)	i	22µM*	?	-6%
COCCNC(=O)c1ccc2nnc(C3CCOCC3)n2c1	·	-9%[138 µM]	i	·
Cc1nn(-c2ccccc2)c(C)c1[C@@H]1C=C[C@@H](NC(=O)c2ccc(N(C)C)cc2)C1	?	?	71µM*	?
COc1ccccc1-c1cccc(CN2CCCC(C(=O)NCC(F)(F)F)C2)c1 (configuration not stated)	·	?	45µM*	·
CCc1ccc(N2CC(c3noc(-c4sccc4C)n3)CC2=O)cc1 (configuration not stated)	i	?	79µM*	0%
CC(C)c1noc(-c2ccn3c(CNC(=O)c4ccc(N(C)C)cc4)nnc3c2)n1	i	-12%	1%	0%
Cn1cccc1C(=O)N1CCCC1c1nc(CCOCC2CC2)no1 (configuration not stated)	·	-6%	i	·
COc1ccc(-c2cnc([C@@H]3COCCN3Cc3nc4ccccc4n3C)[nH]2)cc1	i	?	?	?
CCOC(=O)C1CCCN(C(=O)C2CCc3nnc(C4CCN([S+](C)(=O)[O-])CC4)n32)C1 (configuration not stated)	·	-15%	i	·
Cc1noc(-c2ccccc2Cl)c1C(=O)NCCCc1ccccc1	i	?	45µM*	0%
CN(C)C[C@@H]1CN(Cc2ccccc2)C[C@H]1NC(=O)c1nn(C)c2ccccc12	·	?	40µM*	·
COc1ccccc1-c1ccc(C(=O)N2CCC(C(=O)N3CCCC3)CC2)cc1	·	-18%	?	·
O=C(NC[C@H]1COCc2nc3cc(C(F)(F)F)ccc3n21)C1CC1	i	-24%[138 µM]	?	-4%[70.6 µM]
CN(C)CCOCC1(C)COc2ccc(C(=O)Nc3cccc(Cl)c3)cc2N1 (configuration not stated)	45µM*	45µM*	63µM*	-13%[70.6 µM]
Cc1ccc(-c2cnc([C@@H]3COCCN3Cc3cn(C)c4ccccc34)[nH]2)cc1	i	?	56µM*	?
Cn1nccc1C(=O)N1CC(c2ncc3c(-c4cccc(C(F)(F)F)c4)nccn23)C1	i	?	?	-1%[70.6 µM]
SMILES	FLuc inh	3T3 cytotox	HEK293 tox	NPR1 antag
CNC(=O)CCn1ncc2cc(OCc3ccccc3-c3ccccc3COC)ccc21	i	?	89µM*	-7%[70.6 µM]
COCC(=O)N[C@H]1C[C@H]2C(=O)NC[C@@H](CCC(=O)NCc3cccnc3)N2C1	i	-6%[174 µM]	-21%[172 µM]	2%[70.6 µM]
O=C(c1cccc(Cl)c1)N1CCC(n2cc(-c3nc(-c4ccccc4)no3)nn2)C1 (configuration not stated)	?	?	40µM*	-16%
Cc1noc(C)c1-c1cc2cc(CNC3CC3)oc2c(NC2CCN(C)CC2)n1	i	?	40µM*	-2%[70.6 µM]
COc1ccc(-n2nc3n(c2=O)CCN([S+](=O)([O-])c2ccccc2)C3)cc1	·	-13%	-9%	·
O=C(NCC1CCCCC1)c1cn2cc(-c3ccc(F)cc3)sc2n1	·	-41%	-21%	·
O=C(CCc1ccc2c(c1)CN(C(=O)C1COc3ccccc3O1)CCO2)N1CCOCC1 (configuration not stated)	·	?	-14%	·
COc1ccc(-c2cc(C[C@@H]3CC[C@H](O)[C@@H](CNCc4cccc(Cl)c4)O3)no2)cc1	50µM*	?	28µM*	?
O=C(c1ccccc1Cl)N1CCN(c2ccnc3ccnn23)CC1	·	-26%	-28%	·
CCCN1CCCC12Cc1ccccc1CN(C(=O)C(C)C)C2 (configuration not stated)	·	?	89µM*	·
O=C(C1CCCC1)N1CC2(CCN(C3CCCCC3)C2)Cc2ccccc21 (configuration not stated)	·	?	45µM*	·
CCN1CCCC2(Cc3ccccc3CN([S+](=O)([O-])c3ccccc3)C2)C1 (configuration not stated)	·	0%	-17%	·
O=C(c1ccc(F)cc1Cl)N1CCC(n2cc(-c3nc(-c4ccccc4)no3)nn2)CC1	?	?	?	18µM*
O=C(NCCc1ccccc1F)C1CCN(c2nccc(Nc3ccccc3F)n2)CC1	·	?	32µM*	·
Cn1c2c(c3ccccc31)CN(C(=O)Nc1ccccc1)CC2	i	?	-10%	-17%
O=C(c1ccncc1)N1CC(Oc2ccc(-c3noc(-c4ccccc4)n3)cc2)C1	?	-9%	?	-20%
COc1ccc(-c2cc(C(=O)NCC(C)C)c3c(C4CCCN4)nn(C)c3n2)cc1 (configuration not stated)	·	32µM*	?	·
O=C(NCc1ccc(F)cc1)c1cc2n(n1)CC(c1ccc3c(c1)OCO3)OC2 (configuration not stated)	i	?	?	0%
Cc1cc(Cn2cc3c4c(cccc42)[C@H](CC(C)C)N[C@H](C(=O)NC2CCC2)C3)no1	i	?	79µM*	4%[70.6 µM]
O=C1CC(c2ccccc2)N(C(=O)CNC(=O)CN2CCCCCC2)CCCCCN1 (configuration not stated)	i	-7%	-17%	-8%
COc1ccc(Cl)cc1C(=O)N1CCCN(c2cc(-c3ccc(Br)cc3)[nH]n2)CC1	i	32µM*	35µM*	?
COc1ccccc1N1CCN(C(=O)C[C@@H]2CCNC[C@@H]2Cc2cc(-c3ccc(C(C)(C)C)cc3)on2)CC1	i	?	?	-1%
Cn1ncc2c(C(=O)NCc3ccccc3)cc(-c3cccc(F)c3)nc21	·	?	40µM*	·
CNC(=O)CCn1ncc2cc(OCc3ccccc3-c3ccccc3C)ccc21	i	?	?	-18%[70.6 µM]
COc1cccc(C(=O)N2CCCC2C(=O)N2CCCC2c2nc3ccncc3[nH]2)c1 (configuration not stated)	·	-14%	-4%	·
COCC(=O)N1c2ccccc2CC1c1noc(C(C)C)n1 (configuration not stated)	16µM*	0%	i	5%
COCC(=O)N[C@H]1C[C@@H](c2nc(-c3ccc(OC(F)(F)F)cc3)no2)N(C)C1	?	?	?	1%[70.6 µM]
COCCNC(=O)c1cnc2c(c1)N(Cc1ccccc1C(F)(F)F)CCC2	i	?	?	0%[70.6 µM]
COc1ccc(-c2nc(N3CCOCC3)cc3c2CN(Cc2cnn(C)c2)C3=O)cn1	i	?	-27%[172 µM]	3%[70.6 µM]
